Screening results: PubChem, several laboratories
An excerpt weighted towards active compounds, which were near 2.8% of everything screened.
PP5 primary – inhibitors of human protein phosphatase 5 (PP5). P53041. purified PP5c, OMFP substrate fluorescence. inhibition, % at 6.7 µM. 320,000 compounds, 0.18% hits. AID 1987;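 active means inhibition above the campaign's mean inhibition across all tested compounds plus 3 SD, cut at about 9.5% in these data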;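 further: 0% = DMSO only and 100% = 100 µM cantharidin control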
SKKanGAS inh – blocks kanamycin growth of S. pyogenes SKKanGAS strain. BacTiter-Glo, 6 h. inhibition, % at 7.5 µM. 300,000 compounds, 1.3% hits;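 active means mean replicate score, as percent of positive control median, at least 50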;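 further: strain carries kanamycin resistance gene driven by streptokinase promoter and grows in 40 µg/ml kanamycin; loss of luminescence reflects streptokinase promoter inhibition or plain growth inhibition; 0% = median of DMSO wells and 100% = positive control at its reference dose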
IDE act – boosts human insulin-degrading enzyme activity in HEK cells; 340,000 compounds, 0.073% hits; activation, % at 5.96 µM; FAbeta-B cleavage, fluorescence polarization; 0% vehicle, 100% cell-free pure enzyme wells; AID 493087;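 active means activation above the mean of all tested compounds plus 3 SD, set per screening campaign, cut at about 17% in these data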
Exocytosis inh – blocks lytic granule exocytosis; inhibition, % at 10 µM; TALL-104 LAMP-1 surface exposure, flow cytometry; cells stimulated with thapsigargin and PMA; 360,000 compounds, 0.66% hits;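 active means inhibition above about 55%, limit read from the data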
PP1 inh – PP1-alpha (human) inhibition in PP5 counter-screen; P62136; purified PP1alpha, OMFP fluorescence; inhibition, % at 6.7 µM; 320,000 compounds, 0.9% hits; AID 2235;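 active means inhibition above the mean inhibition of all tested compounds plus 3 SD, computed separately for each screening campaign, cut at about 15% in these data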
Target sequence (P62136 whole entry, looked up): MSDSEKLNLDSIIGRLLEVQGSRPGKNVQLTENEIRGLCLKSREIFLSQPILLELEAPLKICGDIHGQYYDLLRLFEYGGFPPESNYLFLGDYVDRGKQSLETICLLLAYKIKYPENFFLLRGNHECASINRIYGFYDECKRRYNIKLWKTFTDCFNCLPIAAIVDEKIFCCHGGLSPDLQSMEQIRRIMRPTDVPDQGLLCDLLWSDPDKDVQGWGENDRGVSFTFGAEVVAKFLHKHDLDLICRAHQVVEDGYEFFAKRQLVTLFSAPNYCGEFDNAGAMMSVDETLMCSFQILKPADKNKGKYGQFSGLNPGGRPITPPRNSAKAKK
IDE cell inh – inhibitors of human insulin-degrading enzyme in cells. 320,000 compounds, 0.41% hits. AID 434962. inhibition, % at 5.59 µM. HEK cells, FAbetaB cleavage, fluorescence polarization;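 active means percent inhibition above the average of all tested compounds plus 3 SD, set per screening campaign, cut at about 16% in these data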;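 further: IDE supplied by intact live HEK cells; FP after avidin binding of uncleaved biotin substrate so inhibition keeps polarization high; 0% = DMSO wells and 100% = 60 µM reference IDE inhibitor Ii1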
Exocytosis CP01 – blocks lytic granule exocytosis; 1,500 compounds, 11% hits; shares compounds with Exocytosis inh; TALL-104 cells, LAMP-1 externalization, flow cytometry; stimulated with PMA plus thapsigargin; inhibition, % at 10 µM; in the data active means inhibition above about 60%;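 further: 0% = stimulated vehicle wells and 100% = unstimulated wells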
* hit, by the source's call; · = not tested or not shown.

SMILES	PP5 primary	SKKanGAS inh	IDE act	Exocytosis inh	PP1 inh	IDE cell inh	Exocytosis CP01
Cc1cccn2c(=O)c3cc(C(=O)NC4CCCC4)c(=N)n(CCc4ccccc4)c3nc12	1.5	3.8	5.0	68.7*	2.9	2.2	-2.5
CCCCC1C(=O)N(c2ccccc2)N(c2ccc(O)cc2)C1=O (stereo not given)	-1.2	·	-0.8	21.8	2.0	2.0	·
NC(=O)c1ccccc1NC(=O)c1ccccc1Cl	0.2	-2.5	0.5	-6.6	-3.3	9.0	·
CSc1cccc(NC(=S)N(CCCN2CCCC2)Cc2cccn2Cc2ccc(Cl)cc2)c1	-1.1	-7.1	-4.3	92.6*	6.7	15.3	62.9*
C=C(C)COc1ccc(-c2[nH]ncc2-c2ccc(OC)c(OC)c2)c(O)c1	5.8	2.1	0.8	33.8	3.3	-1.3	·
Cc1ccc(N2C(=O)C3CC(c4ccccc4)=C4C5C=CC(C6C(=O)N(c7ccc(C)cc7C)C(=O)C56)C4C3C2=O)c(C)c1 (stereo not given)	3.7	5.0	6.7	-1.2	9.5	7.0	·
O=C(Nc1nc2ccccc2[nH]1)c1ccc(Cl)cc1	3.6	18.0	-2.6	-5.5	3.9	4.3	·
O=C(COc1ccccc1)NNC(=O)c1ccc(Cl)cc1	2.3	·	2.6	11.7	-1.9	2.8	·
C[C@@H](c1ccccc1)N1C[C@H](COCc2ccccc2)Oc2cc(N3CC[C@@H](O)C3)ccc2S1(=O)=O	·	·	·	18.8	·	·	·
O=C(Nc1ccc(Br)cc1)c1ccc(N2C(=O)C3CCCCC3C2=O)cc1 (stereo not given)	3.7	-14.9	-4.2	-1.8	-1.1	0.3	·
CN(C(=O)COC(=O)C1CCN(S(=O)(=O)c2ccc3c(c2)OCCO3)CC1)c1ccccc1	-3.6	-2.6	4.2	7.0	-3.9	-1.9	·
O=C(Nc1ccc(OC(F)F)cc1)c1cc(S(=O)(=O)N2CCCCC2)ccc1N1CCOCC1	3.2	·	6.8	-3.6	-1.2	-0.8	·
C[C@H](NC(=O)Nc1ccc2c(c1)OCCO2)C(=O)O	-1.3	2.0	8.6	100.9*	-3.1	2.0	-16.2
O=C(COc1ccc(Br)cc1CNCCc1ccccc1)NCc1ccccc1	2.0	3.3	7.1	66.9*	-0.1	3.5	-2.1
CC(=O)Nc1ccc(SC[C@H](Cc2ccccc2)N2CC[C@@H](C(C)(C)C)CCC2=O)cc1	7.1	·	-3.1	-7.0	11.9	10.3	·
COc1ccc(OC)c(CN2C(=O)c3ccccc3C2c2nnnn2C2CCCC2)c1 (stereo not given)	·	·	·	-9.8	·	·	·
Cc1cc(NCCCN2CCOCC2)n2ncc(-c3ccc(Cl)cc3)c2n1	5.1	17.8	-4.2	14.5	-0.1	4.1	·
O=C(Nc1cccc(Cl)c1N1CCCC1)c1ccco1	3.5	-7.4	-0.8	74.5*	2.1	-0.8	-13.9
C[N+](C)(C)CC(=O)N1CCN(c2ccc3ccccc3n2)CC1	·	1.7	2.5	8.1	·	·	·
O=[N+]([O-])c1cccc2ccc(/C=C/c3ccc(Cl)cc3)nc12	-0.1	3.1	3.2	-2.9	2.6	0.7	·
N#Cc1c(Nc2ccccc2Cl)s[nH]c1=O	-3.5	1.6	-10.8	78.5*	-0.7	3.9	94.6*
Cc1ccc(/C=N/n2c(-c3cccs3)n[nH]c2=S)cc1	0.4	12.1	-12.4	2.8	1.6	-0.1	·
CN(C(=O)c1cc(COc2ccc(F)cc2Cl)on1)C1CCCc2ccccc21 (stereo not given)	5.0	4.8	7.4	57.4*	0.5	3.2	2.0
CCN(Cc1ccc(O)cc1)CC1CCCN(CCc2cccc(F)c2)C1 (stereo not given)	-0.6	-1.7	-4.1	67.2*	-1.3	1.8	-12.6
O=C(Nc1sc2c(c1C(=O)NCc1ccco1)CCCC2)c1ccc2c(c1)OCO2	-0.5	4.4	3.9	59.2*	5.1	-5.5	-2.1
Cc1ccc2nc(-c3ccc(NC(=O)Cc4cccs4)cc3)[nH]c2c1	3.1	-3.2	-0.4	68.0*	2.6	13.1	-12.4
Cc1ccc(C)c(N(CC(=O)NC2CCCC2)C(=O)CCC(=O)Nc2nccs2)c1	5.1	-1.7	-1.5	78.1*	-1.3	2.2	-11.5
CCNC(=O)C1(C)CCCN(Cc2cccc(Oc3ccccc3)c2)C1 (stereo not given)	·	·	·	7.9	·	·	·
